Growth data for 38 molecules are collected here from PubChem BioAssay (NCI).

Structures are written as SMILES. This is part of a sample that, as a whole, favours compounds with a hit. Of some 83,000 tested, about 20% had one in any assay.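 Interpretation: 100, growth as untreated; towards 0, rising growth inhibition; 0, no net growth; 0 to -100, cell death. Compounds scoring below 10 were considered active.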 Activity calls are given as the source filed them.

This assay has as its system SK-MEL-28 melanoma. As to the kind of experiment: NCI-60 one-dose screen, 48 h (100 = growth as untreated, 0 = no growth, -100 = all killed). Conditions: 10 µM unless noted.
On to `COc1cccc2cc(-c3cc4ccccc4[nH]3)/c(=N/C(=S)Nc3ccc(C)cc3)oc12`, for which the growth is 78.4% (inactive).
Regarding `CN1C(=O)N(C)C2NC(N/N=C/c3ccccc3)=NC21` (stereo not drawn), the growth is 102% (inactive).
As to `COc1cc(-c2cc(=O)oc3cc(O)ccc23)cc(OC)c1OC`, the growth was 99.3% (inactive).
In the case of `COc1ccccc1/C=N/NC1=NC2C(N1)N(C)C(=O)N2C` (stereo not drawn), the growth is 103% (inactive).
With `CCN(CC)CCSCCCNc1c(C)cnc2cc(Cl)ccc12`, the growth was 87% (inactive).
As for `COc1cc(Nc2cc(O)c3c(=O)cc(-c4ccccc4)oc3c2)cc(OC)c1`, the growth is 68.5% (inactive).
Take `NC(=O)c1ncn(C2OC(CO)C(O)C2O)n1` (stereo not drawn): the growth is 106% (inactive).
Regarding `C(=N\Nc1ncc(-c2cc3cc4c(cc3o2)OCO4)s1)/c1c[nH]c2ccccc12`, the growth was 30.9% (inactive).
With `c1ccc(C2CC(c3cccc(Nc4ccncc4)c3)=NN2c2ccccc2)cc1` (stereo not drawn), the growth was -56.2% (active).
For `CC1=NNC(=O)C1CCC(=O)N/N=C(\C)c1ccc2ccccc2c1` (stereo not drawn), the growth was 109% (inactive).
`O=C(N/N=C/c1ccncc1)c1ccccc1Nc1cccc(C(F)(F)F)c1`: the growth is 94.9% (inactive).
As to `COc1ccc(Nn2c(SCC(=O)Nc3nc(-c4ccc(Cl)cc4)cs3)nc(C)c2C)cc1`, the growth was 86.8% (inactive).
For the molecule `COc1c(Cl)cc(Cl)c2ccc(C=C3C(=O)N(C)C(=O)N(C)C3=O)nc12`, the growth is 109% (inactive).
With `Cc1cccc(C)c1-c1cc(Cc2ccc(Cl)cc2)c(=O)[nH]n1`, the growth is 108% (inactive).
In the case of `CCN1C(=O)N(CC)C2C1NN=c1s/c(=C3\C(=O)Nc4ccccc43)c(=O)n12` (stereo not drawn), the growth was 53% (inactive).
Take `CC(=O)Nc1ccc(C(=O)Nc2cc(-c3ccccc3)ccc2N)cc1`: the growth was 56.6% (inactive).
On to `CN1CCN(c2cc(F)c(NC3=C(Cl)C(=O)c4ncccc4C3=O)c(F)c2)CC1`, for which the growth was -55.1% (active).
For the molecule `Clc1nc(Cl)c2ncn(CC3(Cn4cnc5c(Cl)nc(Cl)nc54)COC3)c2n1`, the growth was -97.9% (active).
On to `CC(C)(C)CC(C)(C)Nc1c(-c2ccc(C(F)(F)F)cc2)nc2cnccn12`, for which the growth was 93.9% (inactive).
As to `CCC(C)N(CCNc1cc(OC)cc2cccnc12)CCC(C)C` (stereo not drawn), the growth was 99.7% (inactive).
As for `Cn1c(COC(=O)NCCc2ccccn2)nc2c(N3CCOCC3)nc(Cl)nc21`, the growth was -90.8% (active).
For `BrC(Br)(Br)c1cnc2ccccc2n1`, the growth was 53.5% (inactive).
Consider `Clc1ccc(N2N=C(c3cccc(Nc4ccncc4)c3)CC2c2ccc3c(c2)OCO3)cc1` (stereo not drawn), for which the growth is -12.5% (active).
Consider `COc1cc(CNC(=O)CCCCC[P+](c2ccccc2)(c2ccccc2)c2ccccc2)c(OC)c2c1OCO2`, for which the growth is 42.1% (inactive).
Consider `CC[C@@]12C=CCN3CC[C@]4(c5cc(NC(=O)COc6cc(OCC(=O)Nc7cc8c(cc7OC)N(C)[C@H]7[C@@](O)(C(=O)OC)[C@H](OC(C)=O)[C@]9(CC)C=CCN%10CC[C@]87[C@@H]%109)cc7oc(-c8ccccc8)cc(=O)c67)c(OC)cc5N(C)[C@@H]4[C@](O)(C(=O)OC)[C@H]1OC(C)=O)[C@H]32`, for which the growth was 112% (inactive).
With `O=C1Nc2c(ccc(Cl)c2Cl)/C1=C/c1ccc(O)cc1`, the growth was 123% (inactive).
For `COc1ccc(/C=C(/c2ccccc2)[N+](=O)[O-])cc1`, the growth was -17.7% (active).
Take `COc1ccccc1/C=C1\Oc2cc(OCCCN3CCCC3)ccc2C1=O`: the growth is 91.9% (inactive).
With `COc1ccc(/C=C\c2nc3ccccc3s2)cc1OP(=O)(O)O`, the growth is 67.4% (inactive).
Next, `COc1ccc(-c2c[nH]c(C(=O)O)c2-c2cc(OC)c3c(c2OC)OCO3)cc1`: 104% (inactive); `COc1ccc(C(=O)c2cc3c(N)c(C(=O)Nc4cccc(Cl)c4C)sc3nc2C)cc1`: 63.3% (inactive); `O=C(/C=C\c1ccc(OCCCCCC[P+](c2ccccc2)(c2ccccc2)c2ccccc2)cc1)c1ccc2c(c1)OCCO2`: -0.666% (active).
As for `Cc1cccc(Oc2ccc(Nc3ncnc4ccc(NC(=O)CNCCO)cc34)cc2Cl)c1`, the growth was 68.8% (inactive).
Next, `O=C(CSc1nc2sc3c(c2c(=O)n1Cc1ccccc1)CCCC3)N1CCN(c2ccccc2)CC1`: 106% (inactive); `Cc1cccc(Oc2ccc(Nc3ncnc4ccc(NC(=O)CN(C)C)cc34)cc2Cl)c1`: 48.1% (inactive); `O=C1/C(=C/c2ccc(O)cc2)COc2ccc(-c3ccccc3)cc21`: 117% (inactive).
Next, `COc1ccc(C(=O)c2cc3c(N)c(C(=O)Nc4cccc(OC)c4)sc3nc2C)cc1`: 56.7% (inactive).
Turning to `NS(=O)(=O)c1cccc(NC(=O)C(=O)C2C(=O)Nc3ccccc32)c1` (stereo not drawn), the growth is 107% (inactive).
